# Sampled rows, rich in hits. Any-hit rate of the full collection: about 3.8%.
# HSP90 inh – HSP90 inhibitors, primary screen, cell lysate, luminescence; 0.91% of 290,000 active; Rabbit reticulocyte lysate, luciferase refolding luminescence, 3 h; Heat shock protein HSP 90 (rabbit reticulocyte lysate; luciferase refolding); AID 1789, 2009; inhibition, % at 5.6 µM;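 active means inhibition above the screen-wide mean plus 3 SD, computed separately per campaign, cut at about 16% in these data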;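 further: 0% = DMSO wells and 100% = 60 µM geldanamycin wells; inhibitors lower the luminescence because luciferase stays unfolded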
# Hsp70 activator – Hsp70 transcriptional activators, primary screen, cell-based, HeLa, Hsp70 promoter luciferase, luminescence, 10 µM; HeLa Hsp70 promoter luciferase reporter; scaled: vehicle 0, proteasome-inhibitor control 100%; activation, % at 10 µM; 0.04% of 200,000 active;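 active means activation above the mean across all tested compounds plus 3 SD, cutoff set per campaign, cut at about 5.5% in these data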;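 further: 100% = MG132 at 30 µM as the positive control and 0% = DMSO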
# p-CIP stab down – p/CIP-EGFP fusion destabilizers, primary screen, fluorescence, F442A cells. Q05BA5. 16 h. decrease of EGFP signal, % at 10 µM. 0.01% of 290,000 active;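 active means EGFP signal decrease of at least 30% at 10 µM or well 3 SD below plate mean, unless failing retest; inactive means the rest, including hits failing retest or dose response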
# Target sequence (Q05BA5 1-1403): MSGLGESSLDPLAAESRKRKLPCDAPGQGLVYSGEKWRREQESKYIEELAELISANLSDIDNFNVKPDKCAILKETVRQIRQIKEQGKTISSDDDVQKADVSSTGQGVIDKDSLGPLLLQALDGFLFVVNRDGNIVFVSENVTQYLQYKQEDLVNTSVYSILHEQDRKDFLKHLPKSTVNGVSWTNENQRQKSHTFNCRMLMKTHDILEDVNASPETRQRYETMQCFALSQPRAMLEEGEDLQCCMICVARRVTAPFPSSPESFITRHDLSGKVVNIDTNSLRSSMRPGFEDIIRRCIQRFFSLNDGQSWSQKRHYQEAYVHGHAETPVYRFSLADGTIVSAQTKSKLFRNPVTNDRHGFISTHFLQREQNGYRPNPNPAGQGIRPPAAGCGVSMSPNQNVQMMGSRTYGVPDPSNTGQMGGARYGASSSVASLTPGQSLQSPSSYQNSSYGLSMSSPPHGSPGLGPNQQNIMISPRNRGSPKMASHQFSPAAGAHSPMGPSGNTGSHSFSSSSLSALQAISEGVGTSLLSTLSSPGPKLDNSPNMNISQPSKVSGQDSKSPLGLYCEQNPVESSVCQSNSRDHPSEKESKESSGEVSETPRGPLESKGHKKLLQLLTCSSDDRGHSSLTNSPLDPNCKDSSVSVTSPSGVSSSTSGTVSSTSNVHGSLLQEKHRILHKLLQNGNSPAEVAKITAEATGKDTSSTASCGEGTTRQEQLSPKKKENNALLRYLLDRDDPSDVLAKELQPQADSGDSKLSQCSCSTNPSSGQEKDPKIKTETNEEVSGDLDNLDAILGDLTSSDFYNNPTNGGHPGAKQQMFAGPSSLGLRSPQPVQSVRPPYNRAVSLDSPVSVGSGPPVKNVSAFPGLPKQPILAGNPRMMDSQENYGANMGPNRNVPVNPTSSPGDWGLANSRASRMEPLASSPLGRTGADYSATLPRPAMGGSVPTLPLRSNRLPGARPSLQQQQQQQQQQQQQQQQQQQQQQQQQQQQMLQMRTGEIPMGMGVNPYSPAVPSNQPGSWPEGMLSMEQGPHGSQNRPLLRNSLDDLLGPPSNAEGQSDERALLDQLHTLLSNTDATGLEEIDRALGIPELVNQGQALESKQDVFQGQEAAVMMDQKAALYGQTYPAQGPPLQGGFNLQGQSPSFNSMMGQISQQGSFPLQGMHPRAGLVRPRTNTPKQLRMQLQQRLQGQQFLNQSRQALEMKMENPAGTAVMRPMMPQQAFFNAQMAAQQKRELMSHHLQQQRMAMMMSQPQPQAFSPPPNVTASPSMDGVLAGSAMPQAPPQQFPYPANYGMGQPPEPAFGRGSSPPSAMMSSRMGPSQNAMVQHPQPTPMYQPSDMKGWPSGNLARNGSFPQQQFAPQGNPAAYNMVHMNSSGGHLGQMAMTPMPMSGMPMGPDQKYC
# HSF1 inh – HSF1 inhibitors in luciferase reporter cells, primary screen, cell-based, NIH3T3, luminescence | NIH3T3-HGL HSE-luciferase, MG132-induced, luminescence 8 h; hits give low values | activity change, negative = inhibition, % at 7.5 µM (by protocol) | 0.77% of 300,000 active;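 active means more than half of replicate wells show activity change below -50%, luminescence cut by over half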;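 further: luciferase reports HSF-1 transcriptional activity via heat shock element; 0% = median of DMSO wells and -100% = zero luminescence signal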
# HSF-1 act – HSF-1 activators, primary screen, NIH3T3-HGL cells, MG132 stress, luminescence, single point | AID 504408, 2011 | NIH3T3-HGL HSF-1 luciferase reporter, 8 h; 100% = twice DMSO control signal | 1.7% of 300,000 active | activation, % at 9 µM;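 active means mean replicate activation of at least 50% with a set share of replicates each reaching 50%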;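 further: 0% = median of the neutral control wells and 100% = twice that signal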
# NALP1 yeast inh – NALP1 inflammasome inhibitors in reconstituted yeast, colorimetric, S. cerevisiae, triplicate retest | inhibition, % at 10 µM | 0.61% of 280,000 active | S. cerevisiae NALP1/ASC/caspase-1 growth, X-gal OD620, 72 h | AID 2071, 2009; in the data active means inhibition mostly above about 24%, no sharp cut-off; inactive means mostly below about 32%
# An asterisk follows results filed as active; · = no result given.
SMILES,HSP90 inh,Hsp70 activator,p-CIP stab down,HSF1 inh,HSF-1 act,NALP1 yeast inh
NC(=O)c1ccc(NC(=O)CC23CC4CC(CC(Br)(C4)C2)C3)cc1,3,·,6,36,76*,-10
CCCn1c(N)c(N(CCOC)C(=O)c2cc(S(=O)(=O)N3CCCCCC3)ccc2OC)c(=O)[nH]c1=O,-3,·,7,-7,-15,21
Cc1cccc(NC(=S)N2CCN(C(=O)c3ccco3)CC2)c1C,1,·,2,20,61*,-3
Cc1ccccc1NC(=O)CCN1CCCC1,3,0,-23,-1,8,-2
O=C(Nc1ccccc1N1CCCCC1)C1CCN(S(=O)(=O)c2ccccc2C(F)(F)F)CC1,·,·,·,-58*,-69,·
O=C(/C=C/c1ccc(-c2ccccc2)o1)c1ccccc1,8,0,-10,42,72*,·
COc1ccc(NC(=O)CCCNC(=O)Cn2cnc3sc4c(c3c2=O)CCCC4)c(OC)c1,-5,·,-13,-13,5,10
O=C(Nc1nc2c(s1)COc1ccccc1-2)c1cccs1,-6,0,-13,4,12,4
OCc1cc(Br)ccc1OCc1nc2ccccc2s1,4,·,-5,33,71*,18
COC(=O)CSc1nnc(-c2ccc(S(=O)(=O)N3CCCC3)cc2)n1C,3,0,-6,-4,0,42*
O=C(O)CCCn1cc(NC(=O)c2cccc(F)c2)cn1,-1,0,-5,-4,5,27*
CCCCCC(=O)Nc1nnc(CCc2ccccc2)s1,2,·,-4,-2,-5,10
Cc1ccc(N2CCN(CC(=O)Nc3c(C(=O)C4CC4)oc4ccccc34)CC2)cc1,-4,0,-7,·,·,47*
COc1ccc2nc(C)cc(NCc3cccc(C(F)(F)F)c3)c2c1,1,·,4,-1,10,22
CC(=O)c1c(Cl)nc2ccc(Br)cc2c1-c1ccccc1,-1,·,11,12,31,3
COc1ccc(S(=O)(=O)N2CCOC2CNC(=O)C(=O)NCCN2CCOCC2)cc1C (stereo not drawn),0,·,11,0,24,8
CCCN1Cc2cccc(C(=O)NC(CC(=O)OCC)c3ccc(OCC)c(OC)c3)c2C1=O (stereo not drawn),2,0,-2,2,1,-3
O=C(CNC(=O)N1CC(=O)Nc2ccccc21)NCc1cccc(Cl)c1,2,·,1,0,-1,4
CC(=O)C(Cc1ccccc1)NC(=O)CCl (stereo not drawn),1,0,-4,3,-6,7
O=C(CSc1nnc(-c2ccc(F)cc2)c2ccccc12)Nc1cccc(Cl)c1,-2,0,-9,13,15,32
COc1ccc(C(=O)NC2CCCc3c2cnn3-c2ccccc2F)cc1OC (stereo not drawn),-7,·,-7,-5,0,18
Cc1cccc(NC(=O)/C=C/c2ccc(Cl)cc2)n1,3,0,12,36,67*,21
CC1(C)CC2(CCCN3C(=O)CSC32)CCS1 (stereo not drawn),-3,0,-7,-4,-8,38*
CCCCN(CCCC)Cc1cc2ccccc2c2c1COC2,-3,0,8,3,-18,44*
O=[N+]([O-])c1ncccc1OCc1ccc(Cl)c(Cl)c1,0,·,-14,15,20,6
SMILES,HSP90 inh,Hsp70 activator,p-CIP stab down,HSF1 inh,HSF-1 act,NALP1 yeast inh
Clc1ccc(Nc2ccc(NCc3ccccc3)nn2)cc1,5,0,-4,14,16,72*
COc1ccccc1-c1cc(C(F)(F)F)nc(N2CCCC2)n1,1,0,4,-9,-3,39
c1ccc(Cn2nnnc2C(c2cccs2)N2CCc3ccccc3C2)cc1 (stereo not drawn),6,0,1,135,177*,15
O=S(=O)(NC1c2cccc3cccc(c23)C1N1CCNCC1)c1ccc(Cl)cc1 (stereo not drawn),-1,0,0,26,61*,32
CCOc1ccc2nc(NC(=O)c3ccccn3)sc2c1,7,·,-14,10,20,·
O=c1[nH]c(SCc2ccccc2Cl)nc2c1CCC2,3,-1,-15,14,36,-9
O=C(COC(=O)COc1ccccc1[N+](=O)[O-])Nc1cccc(Br)c1,-5,0,-4,-9,13,7
COc1ccc(Cc2nc3ccc(C(=O)NCC4COCCO4)cc3o2)cc1 (stereo not drawn),-1,·,0,0,18,-6
N/C(=N\OC(=O)C(c1ccccc1)c1ccccc1)c1ccccn1,-1,0,-7,39,73*,6
COc1ccc(/C=N/NC(=O)CC(=O)NCc2cccnc2)cc1,2,0,1,-1,4,23*
COc1ccc(CC(=O)Nc2cccc(-c3cn4ccccc4n3)c2)cc1,5,0,-1,5,27,30
CN(Cc1nnc(-c2ccc(F)cc2)o1)c1ccccc1,5,·,-6,13,60*,13
COC(=O)C1CC(O)CN1C(=O)Nc1cccc(C(F)(F)F)c1 (stereo not drawn),-2,0,7,-2,1,-9
Cc1ccc(OCC(=O)N(c2ccccn2)C2CCCCC2)c(C)c1,2,0,2,-1,-4,44*
Cc1cc(C)nc(NC(=O)Nc2ccc3c(c2)OCO3)c1,-1,0,4,29,65*,18
COc1ccc(C(=O)NC(=S)Nc2ccc(CN3CCCCC3)cc2)cc1Cl,2,0,-1,17,59*,11
C=CCn1cc(/C=N/Nc2nc3ccccc3[nH]2)c2ccccc21,-1,0,8,181,268*,19
CN(C)S(=O)(=O)c1cccc(NC(=O)COC(=O)/C=C/c2ccc([N+](=O)[O-])cc2)c1,2,0,-8,20,63*,-1
CN1CCc2c(sc3c2c(=O)n(-c2ccc(Cl)cc2)c2nncn32)C1,2,0,-1,-55*,-63,-17
CCCOC(=O)c1ccc(Cl)c(NC(=O)c2cccnc2)c1,-3,0,4,3,9,-7
Cc1cc(C)nc(NC(=O)/C=C/c2ccccc2Cl)c1,-1,0,-8,36,84*,40
CCCCN1C(=O)C(=O)N(CC(=O)Nc2sc(CC)cc2C(=O)OCC)C1=O,·,·,·,-8,10,·
COC(=O)c1sc(N/N=C/c2ccc(C(C)C)cc2)nc1C,-7,·,-5,9,25,15
O=C(/C=C/c1ccc2c(c1)OCO2)c1ccc[nH]1,7,0,3,26,62*,21
COc1ccccc1CCCNC(=O)C1CCC(=O)N(Cc2ccccc2F)C1 (stereo not drawn),-7,·,6,21,38,24
COc1ccc(-c2csc3nc(-c4ccccc4F)oc(=O)c23)cc1,0,·,-40,63,78*,12
CC1CN(C(=O)Nc2ccc3c(c2)OCCO3)CC(C)O1 (stereo not drawn),-4,0,1,-58*,-64,8
